In PubChem BioAssay (Tox21) one finds Potency data, which are given here for 29 compounds.

Structures are written as SMILES. Records with an inconclusive call do not appear. Active and inactive are the calls of the source. Unless noted, calls come from the whole dose curve; as a rule, active = well fitted curve in the direction sought with a large enough effect in the repeat runs; inconclusive = weak or mixed curves; inactive = no such curve, though single readings can be large; an effect the other way counts as inactive or inconclusive.

Experiment [1] can be described thus: qHTS assay to identify small molecule antagonists of the estrogen related receptor (ERR) signaling pathway from Tox21 library - cell viability counter screen (AID 1224834). Note: nearly all actives have a fitted effect of over 30% in size. Note: potency is the fitted concentration of half-maximal effect. Put shortly:
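After 17.5 h of compound exposure at 37 C, ERR cells are incubated with CellTiter-Fluor for 30 min and fluorescence intensity serves as the viability measure.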
In general terms: Quantitative high-throughput screening tests each substance at several concentrations.

The target of experiment [2] is Luciferin 4-monooxygenase (Photinus pyralis) (UniProt P08659). Nature of the experiment: qHTS assay to identify small molecule inhibitors of firefly luciferase (AID 1224835). Note: nearly all actives have a fitted effect of over 25% in size. Note: potency is the fitted concentration of half-maximal effect. In short, it runs like this:
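Biochemical qHTS: compounds run as interplate titrations against purified firefly enzyme, with D-luciferin and ATP each at its KM concentration. Light output recorded by CCD imaging.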

The nature of experiment [3]: qHTS assay to identify small molecule agonists of the constitutive androstane receptor (CAR) signaling pathway - cell viability counter screen (AID 1224836). Note: nearly all actives have a fitted effect of over 45% in size. Note: potency is the fitted concentration of half-maximal effect. In short, it runs like this: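 Fluorescence from CellTiter-Fluor indicates live cells after 23 h exposure. The human hepatoma line expresses hCAR and a CYP2B6-2.2kb reporter. Incubation medium contains 0.75 uM PK11195 (final).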

A short description of experiment [4]: qHTS assay to identify small molecule antagonists of the constitutive androstane receptor (CAR) signaling pathway - cell viability counter screen (AID 1224837). Note: nearly all actives have a fitted effect of over 45% in size. Note: potency is the fitted concentration of half-maximal effect. Put shortly: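 Counter screen run in HepG2-CYP2B6-hCAR cells: 4 hr settle, compound titration (15 concentrations) with 50 nM CITCO, 23 hr at 37 C/5% CO2, CellTiter-Fluor fluorescence.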
In experiment [5] the target is Nuclear receptor subfamily 1 group I member 3 (Homo sapiens) (UniProt Q14994). Nature of the experiment: qHTS assay to identify small molecule antagonists of the constitutive androstane receptor (CAR) signaling pathway (AID 1224838).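 Note: HepG2 cells stably expressing hCAR with CYP2B6 luciferase reporter stimulated by CITCO; nearly all actives have a fitted effect of over 40% in size.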 In short, it runs like this: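 Cell line: HepG2 double-stable for hCAR and CYP2B6-2.2kb reporter. Agonist: CITCO, 50 nM final. Compounds: 15 concentrations, 24 h, 37 C. Detection: ONE-Glo luminescence.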

Experiment [6] has the same target. Nature of the experiment: qHTS assay to identify small molecule agonists of the constitutive androstane receptor (CAR) signaling pathway (AID 1224839). Note: nearly all actives have a fitted effect of over 15% in size. Note: potency is the fitted concentration of half-maximal effect. In short, it runs like this: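 Stable hCAR/CYP2B6-2.2kb HepG2 line in DMEM with 10% FBS; compounds (15 concentrations) and 0.75 uM PK11195 final, 24 h at 37 C/5% CO2, then ONE-Glo luminescence after 30 min.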
Experiment [7] is described as follows: qHTS assay to identify small molecule antagonists of the estrogen related receptor signaling pathway with the pleiotropic PPARgamma coactivator (PGC) from Tox21 10K library - cell viability counter screen (AID 1224840; active = well fitted cell-killing curve with a large enough effect in the repeat runs, not every such curve was filed as active; note: nearly all actives have a fitted effect of over 40% in size; note: potency is the fitted concentration of half-maximal effect). In short, it runs like this: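 Following seeding of 2,000 PGC/ERR cells/well and 6 hours' incubation, test compounds were delivered in DMSO. The plates then sat 17.5 hours at 37 C before a fluorogenic live-cell protease reagent (CellTiter-Fluor) was read after 30 min.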

The target of experiment [8] is Thyrotropin receptor (Homo sapiens) (UniProt P16473). The experiment is described as follows: qHTS assay to identify small molecule agonists of the thyroid stimulating hormone receptor (TSHR) signaling pathway (AID 1224843; calls by dose curve; note: nearly all actives have a fitted effect of over 45% in size). Put shortly:
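Steps: seed 800 TSHR-HEK293 cells per well; add test compound and hold 30 min at ambient temperature; dispense cAMP-d2 then anti-cAMP cryptate; incubate 1 h at ambient; measure fluorescence intensity.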

The nature of experiment [9]: qHTS assay to identify small molecule antagonists of the estrogen related receptor signaling pathway with the pleiotropic PPARgamma coactivator (PGC) from Tox21 10K library (AID 1224841; call rule not given here; note: actives are mostly falling curves and most rising ones were filed inactive; nearly all actives have a fitted effect of over 50% in size; note: potency is the fitted concentration of half-maximal effect). In short, it runs like this: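 qHTS antagonist format: PGC/ERR cells, 2k/well, compound in DMSO by pin transfer after 6 h attachment, 18 h treatment at 37 C, One-Glo luminescence read at 30 min.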

Experiment [10] can be described thus: qHTS assay to identify small molecule agonists of the estrogen related receptor signaling pathway with the pleiotropic PPARgamma coactivator (PGC) from Tox21 10K library (AID 1224842). Note: nearly all actives have a fitted effect of over 15% in size. In short, it runs like this:
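PGC/ERR reporter cell line, 2,000 cells per well, incubated 6 h at 37 C before 23 nL compound in DMSO was added. After 18 h at 37 C, One-Glo luminescence read following 30 min at room temperature.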

Chain of Luciferin 4-monooxygenase (Photinus pyralis) (P08659 whole entry, looked up): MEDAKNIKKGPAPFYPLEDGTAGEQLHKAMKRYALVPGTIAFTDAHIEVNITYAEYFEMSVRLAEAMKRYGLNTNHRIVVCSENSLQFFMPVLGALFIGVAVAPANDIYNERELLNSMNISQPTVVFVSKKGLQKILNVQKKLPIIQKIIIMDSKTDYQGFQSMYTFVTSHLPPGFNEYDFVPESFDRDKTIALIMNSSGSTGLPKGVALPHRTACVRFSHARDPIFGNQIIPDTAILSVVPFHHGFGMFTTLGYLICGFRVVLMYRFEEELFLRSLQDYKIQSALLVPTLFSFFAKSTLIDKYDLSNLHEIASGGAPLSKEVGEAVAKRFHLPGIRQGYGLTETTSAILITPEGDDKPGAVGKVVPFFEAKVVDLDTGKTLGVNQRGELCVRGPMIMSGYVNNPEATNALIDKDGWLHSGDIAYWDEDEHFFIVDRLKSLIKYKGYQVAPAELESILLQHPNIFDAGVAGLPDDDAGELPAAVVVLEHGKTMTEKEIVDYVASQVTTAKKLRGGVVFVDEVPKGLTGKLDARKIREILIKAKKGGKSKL
Chain of Thyrotropin receptor (Homo sapiens) (P16473 whole entry, looked up): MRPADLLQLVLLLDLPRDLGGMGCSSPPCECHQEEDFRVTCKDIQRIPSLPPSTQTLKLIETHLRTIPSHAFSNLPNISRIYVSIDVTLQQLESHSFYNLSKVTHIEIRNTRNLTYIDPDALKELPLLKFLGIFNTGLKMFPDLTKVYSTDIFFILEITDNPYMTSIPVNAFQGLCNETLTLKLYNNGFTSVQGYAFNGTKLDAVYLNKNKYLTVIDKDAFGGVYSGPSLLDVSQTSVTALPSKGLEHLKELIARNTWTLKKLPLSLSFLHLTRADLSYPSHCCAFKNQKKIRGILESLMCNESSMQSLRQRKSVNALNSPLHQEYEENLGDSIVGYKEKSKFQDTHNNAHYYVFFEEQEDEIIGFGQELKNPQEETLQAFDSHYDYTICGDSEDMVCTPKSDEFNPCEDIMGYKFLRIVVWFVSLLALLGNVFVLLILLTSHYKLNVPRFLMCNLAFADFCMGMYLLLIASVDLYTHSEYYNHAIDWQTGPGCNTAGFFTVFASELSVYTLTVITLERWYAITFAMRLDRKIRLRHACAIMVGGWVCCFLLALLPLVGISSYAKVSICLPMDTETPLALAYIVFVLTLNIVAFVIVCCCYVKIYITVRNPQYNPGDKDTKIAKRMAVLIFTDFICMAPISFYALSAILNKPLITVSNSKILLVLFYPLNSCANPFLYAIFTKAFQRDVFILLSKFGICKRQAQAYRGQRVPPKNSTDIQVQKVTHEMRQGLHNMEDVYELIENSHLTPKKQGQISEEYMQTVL
Chain of Nuclear receptor subfamily 1 group I member 3 (Homo sapiens) (Q14994 whole entry, looked up): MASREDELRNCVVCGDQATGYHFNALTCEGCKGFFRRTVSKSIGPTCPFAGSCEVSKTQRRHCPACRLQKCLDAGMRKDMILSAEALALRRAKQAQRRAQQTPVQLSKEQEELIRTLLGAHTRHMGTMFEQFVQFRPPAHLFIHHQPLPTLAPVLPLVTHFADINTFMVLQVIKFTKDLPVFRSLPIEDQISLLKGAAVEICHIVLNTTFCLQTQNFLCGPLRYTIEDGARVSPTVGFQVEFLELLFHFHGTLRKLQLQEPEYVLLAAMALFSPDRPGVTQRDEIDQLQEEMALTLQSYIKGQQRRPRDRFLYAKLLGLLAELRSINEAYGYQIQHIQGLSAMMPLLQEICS

Consider `Cc1ccccc1S`, for which the Potency entry in experiment [1], in experiment [2], in [3], in experiment [4], in experiment [5] and in experiment [6] was “inactive” each time. In addition, the Potency result in experiment [7] and in experiment [8] was “inactive” in each case.
In the case of `CO/N=C(/C(=O)N[C@@H]1C(=O)N2C(C(=O)O)=C(COC(N)=O)CS[C@H]12)c1ccco1`, the Potency entry in experiment [1], in [2], in experiment [3], in experiment [4], in experiment [5] and in [6] was “inactive” in each case. Also, the Potency result in experiment [7] and in experiment [8] was “inactive” each time.
In the case of `O=C(Nc1cccc2c(=O)cc(-c3nn[nH]n3)oc12)c1ccc(OCCCCc2ccccc2)cc1`, the Potency result in experiment [1], in experiment [3], in experiment [4], in [5], in [6] and in experiment [7] was “inactive” each time. Besides, in [8], the Potency result was “inactive”. In addition, the Potency in [2] was 27.5 µM (active).
Regarding `Brc1cc(Br)c(Oc2cc(Br)c(Br)cc2Br)cc1Br`, the Potency entry in experiment [1], in [2], in [3], in experiment [4], in experiment [5] and in experiment [6] was “inactive” each time. Besides, the Potency entry in experiment [7] and in experiment [8] was “inactive” in each case.
For `N#[N+]c1ccc2c(S(=O)(=O)[O-])cccc2c1O`, the Potency result in experiment [1], in experiment [3], in experiment [4], in experiment [5], in [6] and in [7] was “inactive” in each case. The Potency entry in experiment [9], in experiment [10] and in [8] was “inactive” each time. The Potency in [2] is 44.8 µM (active).
Consider `CC(=O)Oc1ccc([N+](=O)[O-])cc1CCl`, for which the Potency in experiment [1] is 30.6 µM (active); in experiment [3], 43.3 µM (active); in experiment [4] it was 30.6 µM (active); in experiment [7], 30.6 µM (active). For the same compound, the Potency entry in experiment [2], in [5], in experiment [6], in experiment [9], in experiment [10] and in experiment [8] was “inactive” in each case.
For the compound `Cc1cc(O)c(C)c(C)c1O`, the Potency entry in experiment [1], in [2], in experiment [3], in experiment [4], in experiment [6] and in experiment [7] was “inactive” in each case. The Potency entry in experiment [10] was “inactive”.
On to `CC(=O)OCCN(CCOC(C)=O)c1ccc(N=Nc2ccc([N+](=O)[O-])cc2C#N)cc1`, for which the Potency in experiment [1] was 48.6 µM (active); in experiment [2], 35.6 µM (active); in [7], 48.6 µM (active). Besides, the Potency entry in experiment [3], in experiment [4], in experiment [5] and in experiment [10] was “inactive” each time.
For the compound `CCC1NC(=O)c2cc(S(N)(=O)=O)c(Cl)cc2N1` (centres undefined), the Potency result in experiment [1], in experiment [2], in [3], in experiment [4], in experiment [5] and in [7] was “inactive” throughout. In addition, the Potency result in experiment [8] is “inactive”.
`CN(C)CCN1C(=O)c2ccccc2N(C)c2ccccc21`: the Potency result in experiment [1], in [2], in [3], in [4], in [5] and in [7] was “inactive” throughout. The Potency entry in [8] was “inactive”. For the same compound, the Potency in experiment [6] was 26.6 µM (active).
As for `O=C1c2ccccc2C(=O)c2c(O)c(O)cc(O)c21`, the Potency in experiment [1] is 30.6 µM (active); in experiment [2] it was 44.8 µM (active). Besides, the Potency entry in [3], in [4], in [5], in experiment [9], in experiment [10] and in [8] was “inactive” each time.
For `OCCN1CCN(CCCN2c3ccccc3Sc3ccc(Cl)cc32)CC1`, the Potency in [1] was 26.6 µM (active); in [3], 29.8 µM (active); in experiment [4], 29.8 µM (active). The Potency result in [2], in experiment [6], in experiment [9] and in experiment [8] was “inactive” each time.
For the compound `CC[N+](CC)(CCNC(=O)C(=O)NCC[N+](CC)(CC)Cc1ccccc1Cl)Cc1ccccc1Cl`, the Potency result in experiment [1], in experiment [2], in experiment [3], in [4], in experiment [7] and in [9] was “inactive” each time. The Potency result in experiment [10] is “inactive”.
Consider `CC(C)(c1ccccc1)c1ccccc1`, for which the Potency entry in [1], in [2], in experiment [3], in experiment [4], in experiment [5] and in [7] was “inactive” each time. Moreover, in experiment [8], the Potency result is “inactive”. For the same compound, the Potency in [6] was 45.1 µM (active).
Take `CCCC(=O)C(=O)O`: the Potency result in experiment [1], in experiment [2], in experiment [3], in experiment [4], in experiment [5] and in experiment [6] was “inactive” each time. Besides, the Potency entry in experiment [7] and in experiment [8] was “inactive” each time.
As for `C=C(C)[C@@H]1CCC2=CCC[C@@H](C)[C@]2(C)C1`, the Potency result in [1], in [2], in experiment [3], in experiment [4], in experiment [6] and in [7] was “inactive” each time. The Potency result in experiment [9] and in [10] was “inactive” in each case.
Turning to `O=C(O)C[C@H](NC(=O)OCc1ccccc1)C(=O)O`, the Potency entry in [1], in experiment [2], in experiment [3], in experiment [4], in [5] and in experiment [6] was “inactive” in each case. Further, the Potency result in experiment [7] and in experiment [8] was “inactive” each time.
Regarding `CC(=O)c1ccc([N+](=O)[O-])cc1`, the Potency result in experiment [1], in [2], in experiment [3], in experiment [4], in [7] and in [9] was “inactive” throughout. Besides, the Potency entry in [10] is “inactive”.
Take `O=C(/C=C/c1ccccc1)OCCc1ccccc1`: the Potency result in experiment [1], in experiment [3], in experiment [4], in experiment [5] and in [7] was “inactive” in each case. Besides, the Potency in experiment [2] is 4.48 µM (active).
`CN1CCCC(n2nc(Cc3ccc(Cl)cc3)c3ccccc3c2=O)CC1` (centres undefined): the Potency was 29.8 µM (active) in experiment [1], 23.7 µM (active) in experiment [3] and 16.8 µM (active) in [4]. For the same compound, the Potency result in experiment [2], in experiment [6], in experiment [7], in [9], in [10] and in experiment [8] was “inactive” throughout.
For `C(=C\c1ccccc1)/c1ccccc1`, the Potency result in experiment [1], in experiment [3], in experiment [4], in experiment [5], in experiment [7] and in [9] was “inactive” each time. The Potency entry in experiment [8] is “inactive”. The Potency in [2] is 7.9 µM (active).
Take `CCCCC(CC)COP(=O)(O)O` (centres undefined): the Potency entry in experiment [1], in [2], in experiment [3], in experiment [4], in experiment [5] and in experiment [6] was “inactive” in each case. Further, the Potency result in experiment [7] and in experiment [8] was “inactive” each time.
Turning to `CC1=C(CC=O)C(C)(C)CCC1`, the Potency entry in experiment [1], in experiment [2], in experiment [3], in [4] and in experiment [7] was “inactive” throughout.
`O=c1[nH]c2ccc(Cl)cc2o1`: the Potency result in experiment [1], in [2], in [3], in experiment [4], in experiment [7] and in [9] was “inactive” throughout. For the same compound, the Potency result in [10] and in [8] was “inactive” in each case.
Consider `CCC(C)COC(C)=O` (centres undefined), for which the Potency entry in [1], in experiment [2], in experiment [3], in experiment [4], in experiment [7] and in experiment [9] was “inactive” throughout. Also, the Potency result in [10] and in experiment [8] was “inactive” throughout.
As for `CCCCCCCC/C=C\CCCCCCCCO`, the Potency result in experiment [1], in experiment [2], in experiment [3], in experiment [4], in [7] and in experiment [9] was “inactive” throughout. Besides, the Potency entry in [10] and in experiment [8] was “inactive” in each case.
`Nc1nnc(-c2ccc([N+](=O)[O-])o2)o1`: the Potency is 48.6 µM (active) in experiment [1], 30.6 µM (active) in experiment [3] and 48.6 µM (active) in experiment [4]. Also, the Potency entry in [2] and in experiment [6] was “inactive” throughout.
For `CC1CC(OC(=O)C(O)c2ccccc2)CC(C)(C)N1C` (centres undefined), the Potency result in experiment [1], in experiment [2], in experiment [3], in experiment [4], in experiment [7] and in [9] was “inactive” throughout. The Potency result in experiment [10] and in experiment [8] was “inactive” throughout.
Consider `O=[N+]([O-])c1cc(C2CCCCC2)c(O)c([N+](=O)[O-])c1`, for which the Potency is 12.2 µM (active) in [1]; 39.8 µM (active) in experiment [2]; 12.2 µM (active) in experiment [3]; 15.3 µM (active) in [4]; 12.2 µM (active) in [7]; 4.84 µM (active) in [9]. For the same compound, the Potency result in [6], in [10] and in [8] was “inactive” in each case.
